From PubChem BioAssay AID623908 (Johns Hopkins Ion Channel Center, 2012)
Out of some 2,500 compounds screened, about 1,500 (60%) were called active.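 The calls were made as follows: active = duplicate-averaged ratio beyond 3 SD from buffer wells, up or down, though filed actives are nearly all decreases; inactive = the rest.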 The set was probably picked from earlier hits. Not all results are given here.

Test: dye ratio change in CHT-lacking host cells – cell-based, parental HEK293, membrane potential dye, counter-screen for CHT activator project (AID 623908)
Conditions: parental HEK293, membrane potential dye fluorescence (FDSS); at 10 µM; measured after EC20 choline addition

| Compound | ratio readout change |
| --- | --- |
| CC(=O)c1ccccc1OCc1ccc(C(=O)c2ccccc2)cc1 | inactive |
| C=CCNc1nnc(C)c2ccccc12 | -50.7 (active) |
| COc1cc2nc(N3CCN(C(=O)[C@@H]4CCCO4)CC3)nc(N)c2cc1OC | -39.5 (active) |
| CN(C)/C=C/C(=O)c1cnc2sccn2c1=O | -39.9 (active) |
| Cc1cc(NC(=O)c2cnn3cccnc23)n(-c2ccccc2)n1 | -40.8 (active) |
| CCCCCCCCCCOC(=O)Cn1c(COc2cccc(OC)c2)[n+](C)c2ccccc21 | -43.3 (active) |
| Cc1c(C)c2c(OCC(=O)N[C@@H](C(=O)O)c3ccccc3)cc3c(c2oc1=O)CCC(C)(C)O3 | inactive |
| COc1cccc(C(=O)NC(=O)Nc2nc(C)cc(C(F)(F)F)n2)c1 | -43.4 (active) |
| COc1nc(N=C(N)N)nc2c(C)cccc12 | -78.8 (active) |
| O=C(Nc1ccccc1N1CCN(c2ccccc2)CC1)c1cccc(F)c1 | inactive |
| CCOC(=O)c1cn(CC)c2cc(F)c(F)cc2c1=O | -63.5 (active) |
| Cn1c(=O)[nH]c(=O)c2c1nc(N1CCN(CCO)CC1)n2CCSc1nc2ccccc2s1 | -48.2 (active) |
| O=C(C1=C(O)C(=O)N(Cc2ccccc2)C1c1ccco1)c1ccco1 (stereo not drawn) | inactive |
| Cn1c(=O)n(Cc2ccco2)c(=N)c2c3c(sc21)CCCC3 | -31.5 (active) |
| Cc1cc(=O)oc2c(C)c(OC(C)C(=O)NC3CCN(Cc4ccccc4)CC3)ccc12 (stereo not drawn) | -52.2 (active) |
| CN(C)c1ccnc(Nc2ccc(F)cc2)c1C#N | -45.1 (active) |
| Nc1scc[n+]1Cc1cccc2cccnc12 | -43.3 (active) |
| Cc1ccc(-n2c(SCC(=O)N3c4ccccc4Sc4ccccc43)nnc2-c2ccncc2)cc1 | inactive |
| N#C/C(=C\c1ccc(-c2cccc([N+](=O)[O-])c2)o1)C(=O)NCCN1CCOCC1 | -21.1 (active) |
| CC(C)CC(COCc1ccc(Cl)cc1)N1CCN(C(=O)c2ccc(C(F)(F)F)cc2)CCC1=O (stereo not drawn) | inactive |
| O=C1c2ccccc2C(=O)c2c1cccc2N1CCN(CCO)CC1 | -73.9 (active) |
| O=C(c1ccc(F)c(S(=O)(=O)N2CCOCC2)c1)N(CCc1ccccc1)Cc1ccccc1 | inactive |
| Cc1cccn2c(=O)c3cc(C#N)c(=O)n(CCCN4CCOCC4)c3nc12 | -48.2 (active) |
| CCOc1ccc(C2c3[nH]c4ccccc4c3CCN2Cc2cccn2-c2ncccn2)cc1 (stereo not drawn) | inactive |

| Compound | ratio readout change |
| --- | --- |
| Cc1ccc2c(c1)N(CC(=O)N(Cc1ccccn1)Cc1ccco1)C(=O)C(C(C)C)O2 (stereo not drawn) | inactive |
| N=c1c2c3c(sc2ncn1CCCN1CCOCC1)CCCCC3 | -59.9 (active) |
| O=[N+]([O-])c1ccc(N2CCNCC2)cc1NCc1cccnc1 | -59.8 (active) |
| Cn1c(=NC(=O)c2cnccn2)sc2ccccc21 | -49.1 (active) |
| CC(=O)N1CC[n+]2c(-c3ccc([N+](=O)[O-])cc3)csc21 | -25.4 (active) |
| COc1ccccc1NC(=O)C1=C(C)Nc2nc3ccccc3n2C1c1cccs1 (stereo not drawn) | inactive |
| CCN(CC)CCC(c1cc(OC)c(OC)c(OC)c1)c1c(OC)cc(OC)c2c(-c3ccccc3)cc(=O)oc12 (stereo not drawn) | -25.5 (active) |
| COc1ccc(Nc2nnc(C)c3ccccc23)cc1 | -50.6 (active) |
| Cc1nnc(C)c2c(C)n(N)c(C)c12 | -51.8 (active) |
| CCOC(=O)c1cccnc1NC(=O)c1ccncc1 | -20.3 (active) |
| COc1ccc(Nc2cc(C)nc(-n3nc(C)cc3C)n2)cc1 | inactive |
| O=C(Nc1ccncc1)c1ccc(Cl)c([N+](=O)[O-])c1 | -45.8 (active) |
| Nc1ccccc1SCc1cc([N+](=O)[O-])cc2c1OCOC2 | inactive |
| COC(=O)c1ccc(C(NC(=O)OCc2ccccc2)/C(C)=C/[C@@H](C)C(=O)NCc2ccc(OC)c(OC)c2)cc1 (stereo partly drawn) | inactive |
| O=Cc1ccc(OCc2cn3ccccc3n2)cc1 | -38.8 (active) |
| Cc1nc2ccccc2c2oc(C(=O)NCCCN3CCC(C)CC3)cc12 | -28.4 (active) |
| CCN1CCCC1CNC(=O)c1cc2c(=O)n(C)c3ccccc3c2n1C (stereo not drawn) | -28 (active) |
| COc1ccc2nc(/N=C(\N)NC(=O)Nc3ccccc3)nc(C)c2c1 | -41.4 (active) |
| Cc1c(CCOC(=O)CC23CC4CC(CC(C)(C4)C2)C3)sc[n+]1Cc1ccc([N+](=O)[O-])cc1 | -47 (active) |
| Cc1nc2c(-c3ccccc3)c(C)[nH]n2c(=O)c1Cl | inactive |
| Cc1ccc(C(=O)c2ccc(N3CCN(C)CC3)c([N+](=O)[O-])c2)cc1 | inactive |
| C[C@H]1CCC(=O)N([C@H](CSc2ccccc2)Cc2ccccc2)CC1 | inactive |
| COc1ccc(CC2c3cc(OC)c(OC)cc3CC[N+]2(C)CCC(=O)OCCCCCOC(=O)CC[N+]2(C)CCc3cc(OC)c(OC)cc3C2Cc2ccc(OC)c(OC)c2)cc1OC (stereo not drawn) | -31.4 (active) |
| COc1cc2c(cc1OC)C(Nc1ccc(S(N)(=O)=O)cc1)=NC(C)(C)C2 | -78.3 (active) |

| Compound | ratio readout change |
| --- | --- |
| CCCCCCCCCCOC(=O)Cn1c(COc2ccc(C)cc2)[n+](C)c2ccccc21 | -48.3 (active) |
| Cc1cc2c(cc1C)[n+](C)cn2CC(O)COCC1CC=CCC1 (stereo not drawn) | -37.2 (active) |
| CCN(CC)CCCNC(=O)c1cn(C)c2ccc(S(=O)(=O)N(C)C3CCCCC3)cc2c1=O | -36.4 (active) |
| CCCCN(CCCC)CC(O)Cn1c2ccccc2c(=O)c2ccccc21 (stereo not drawn) | -21.9 (active) |
| COc1ccccc1NC(=O)CN(c1ccccc1OC)S(=O)(=O)c1ccccc1 | inactive |
| COc1cc2c(cc1OC)C(c1cccc([N+](=O)[O-])c1)=NCC2 | -64.5 (active) |
| COc1ccc(C(O)(C2CCCCC2)C(CN2CCCC2)c2ccccc2)cc1 (stereo not drawn) | inactive |
| CCn1c(/C=C/Nc2ccccc2)[n+](CC)c2ccc(C(=O)OCC(F)(F)F)cc21 | -82.7 (active) |
| O=C(CCC1CCN(C(=O)c2cccc(Cl)c2F)CC1)Nc1ccccc1 | inactive |
| CN(C)c1cc(N)c2ccccc2n1 (tested in a mixture with another compound) | -62.3 (active) |
| CCN1CCN(c2ccc([N+](=O)[O-])cc2C(=O)c2ccc(Cl)cc2)CC1 | inactive |
| CC1(C)Cc2c(sc3nc4n(c(=N)c23)CCCCC4)CO1 | -42.5 (active) |
| CC(C)(C)Nc1nc(-c2ccccn2)nc2ccccc12 | -76.9 (active) |
| CCN1C(=NCCc2cccnc2)N[C@@H](c2ccccc2)[C@H](C(=O)OC)[C@H]1C | inactive |
| CN1CCc2c(sc3c2c(NCc2ccco2)nc2nnnn23)C1 | -34.6 (active) |
| C[C@]1(C(=O)NCCc2c[nH]c3ccccc23)C=C[C@@H](Cc2ccccc2)N1C(=O)c1ccccc1 | inactive |
| CC(Nc1nc(N2CCN(CCO)CC2)nc2ccccc12)c1ccccc1 (stereo not drawn) | -58.8 (active) |
| CC1=CC(C)(C)N(C(=O)CSc2nnc(-c3ccccc3)o2)c2ccc(C)cc21 | inactive |
| COc1ccc(Cn2c(-c3ccc(Cl)cc3)c[n+]3ccccc23)cc1 | -66.1 (active) |
| COC(=O)c1sc(C(F)(F)F)c(-c2ccccc2)c1S(=O)(=O)N(C)C | inactive |
| COc1ccc2c(c1)cc1n2CCN=C1NN | -53.2 (active) |
| Cc1ccc(C(=O)C[n+]2cc(-c3ccccc3)n3c2CCCCC3)cc1 | inactive |
| Cc1nnc(-c2ccc(Oc3ccc(C)c(C)c3)c([N+](=O)[O-])c2)o1 | inactive |
| COc1ccccc1NC(=O)CSc1nnc(-c2ccoc2C)n1CCc1ccccc1 | inactive |

| Compound | ratio readout change |
| --- | --- |
| COc1ccc([N+](=O)[O-])cc1N(CC(O)CN(CC(C)C)CC(C)C)S(=O)(=O)c1ccc(C)cc1 (stereo not drawn) | inactive |
| Cn1c(=O)n(C)c2cc(C(=O)Nc3ccc4c(c3)OCO4)ccc21 | -33.9 (active) |
| Cc1ccccc1C(=O)NCC(c1ccco1)N1CCc2ccccc21 (stereo not drawn) | inactive |
| CCN1/C(=C/c2ccc3ccc(C)cc3[n+]2CC)Sc2ccccc21 | inactive |
| O=C(NCCC1=CCCCC1)C1CCN(Cc2cnn(-c3ccccc3)c2-n2cccc2)CC1 | inactive |
| O=C(c1ccccc1F)N(Cc1ccccc1)Cc1ccccc1 | inactive |
| CN1CCN(c2nc(Nc3ccc(O)cc3)nc3ccccc23)CC1 | -71.3 (active) |
| CCCCn1c(N)c(N(CCC(C)C)C(=O)c2ccc(COc3ccccc3)o2)c(=O)[nH]c1=O | inactive |
| Cc1cc(=O)oc2cc(OCCC[n+]3ccccc3)ccc12 | -59.3 (active) |
| Clc1ccc(C[n+]2cc(-c3ccc(Cl)cc3)n3c2CCC3)cc1 | -46 (active) |
| CN(C)c1cc[n+](Cc2ccccc2)cc1 | -40.2 (active) |
| Cc1nc2ccccc2c(=O)n1CCCn1ccnc1 | inactive |
| CCn1cc(S(=O)(=O)c2cccc(C)c2)c(=O)c2cc(F)c(N3CCN(C)CC3)cc21 | -55.2 (active) |
| N#Cc1ccc(/C=C2\CCn3c2nc2cc(C(=O)O)ccc2c3=O)cc1 | -55.3 (active) |
| N=c1c2c3c(sc2ncn1N)CCCCC3 | -39.8 (active) |
| Cc1nc(N=C(N)N)nc2c(C)cccc12 | -65.7 (active) |
| CN1CCN(c2cc3c(cc2F)c(=O)c(C(=O)O)cn3CCF)CC1 | -29.7 (active) |
| O=C(COC(=O)C1CCN(S(=O)(=O)c2ccc3c(c2)OCCO3)CC1)Nc1ccccc1OC(F)F | inactive |
| Clc1ccc(COn2c(-c3ccc(Cl)cc3Cl)nc3ncccc32)cc1 | inactive |
| Cc1ccc(-n2c(C)cc(/C=N\NC(=O)CC(=O)NC(C)C)c2C)cc1 | inactive |
| CC(Sc1nc2ccccc2c(=O)n1Cc1ccco1)C(=O)c1ccccc1 (stereo not drawn) | inactive |
